Laboratory results taken from PubChem BioAssay (NCI).
This is part of a sample that, as a whole, favours compounds with a hit. Of some 83,000 tested, about 20% had one in any assay.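 Testing used 96-well plates and a 48-hour single-concentration exposure. Example: -40 means 40% of the starting cells died.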 Unmarked numbers belong to inactive results. Activity calls are given as the source filed them. The calls were made as follows: active = growth percent below 10; inactive = the rest.

Experiments:
Test in all cases: NCI-60 one-dose screen, 48 h (100 = growth as untreated, 0 = no growth, -100 = all killed)
NCI-H23 lung = settings: 10 µM unless noted
NCI-H226 lung = settings: 10 µM unless noted
NCI-H322M lung = settings: 10 µM unless noted
HOP-62 NSCLC = settings: 10 µM unless noted
NCI-H460 lung = settings: 10 µM unless noted
HOP-92 NSCLC = settings: 10 µM unless noted
NCI-H522 lung = settings: 10 µM unless noted
A549/ATCC NSCLC = settings: 10 µM unless noted
786-0 renal = settings: 10 µM unless noted
COLO 205 colon = settings: 10 µM unless noted
DU-145 prostate = settings: 10 µM unless noted
K-562 leukemia = settings: 10 µM unless noted
MALME-3M melanoma = settings: 10 µM unless noted
MDA-MB-231 breast = settings: 10 µM unless noted
RXF 393 renal = settings: 10 µM unless noted
SF-268 CNS = settings: 10 µM unless noted
SF-295 CNS = settings: 10 µM unless noted
SF-539 CNS = settings: 10 µM unless noted
UACC-257 melanoma = settings: 10 µM
M14 melanoma = settings: 10 µM unless noted

Structure (SMILES)	growth (NCI-H23 lung)	growth (NCI-H226 lung)	growth (NCI-H322M lung)	growth (HOP-62 NSCLC)	growth (NCI-H460 lung)	growth (HOP-92 NSCLC)	growth (NCI-H522 lung)	growth (A549/ATCC NSCLC)	growth (786-0 renal)	growth (COLO 205 colon)	growth (DU-145 prostate)	growth (K-562 leukemia)	growth (MALME-3M melanoma)	growth (MDA-MB-231 breast)	growth (RXF 393 renal)	growth (SF-268 CNS)	growth (SF-295 CNS)	growth (SF-539 CNS)	growth (UACC-257 melanoma)	growth (M14 melanoma)
CCC1CCc2nc3sc(C(=O)Nc4cccc(C)c4)c(N)c3cc2C1 (stereo not given)	101%	96%	94.8%	87%	88.1%	55.2%	71.5%	77.3%	94.9%	93%	78.3%	35.8%	47.4%	79.8%	83.9%	77.6%	70.4%	73.1%	56.3%	55.1%
CN(C)c1ccc(/C=C\N=Nc2ccc(Br)cc2)cc1	79.8%	79.7%	77.9%	95.1%	51.2%	76.1%	37.9%	58.7%	57.3%	82.1%	45.8%	16.7%	86.5%	49.6%	108%	52.7%	29.1%	5.55% (active)	87.5%	41.4%
O=S(=O)(c1ccccc1)n1ccc(-c2ccc3c(c2)CCO3)n1	78.4%	64.6%	91.4%	98.8%	87.3%	41.8%	61.7%	78.8%	90.3%	96.9%	95%	56.1%	94%	82.9%	82.9%	92.7%	83.3%	86.7%	79.9%	101%
COc1ccc(-c2nc(-c3nc4ccc(F)cc4[nH]3)cc3c2[nH]c2ccccc23)cc1	53.3%	70.6%	19%	48.7%	10.5%	31.8%	44.4%	14.3%	63.2%	44.1%	25.6%	20.3%	39.1%	43.6%	56.5%	41.3%	55.5%	69.1%	9.58% (active)	36%
CC(C(=O)n1cc(-c2ccccc2)c(-c2ccccc2)c1)c1ccccc1 (stereo not given)	101%	104%	110%	95.4%	104%	90.5%	102%	88.7%	98%	122%	113%	104%	108%	108%	112%	118%	91.9%	104%	95.3%	108%
COc1cc(Cn2c(SCC(=O)Nc3cc(OC)c(OC)c(OC)c3)nc3ccccc3c2=O)cc(OC)c1OC	77.1%	57.7%	82.1%	42.8%	57.8%	39.8%	34%	62.9%	73.6%	109%	94.6%	97.4%	82.8%	58.2%	61.6%	54.7%	85.9%	66.1%	102%	95%
Cc1cccc(NC(=O)c2sc3nc4c(cc3c2N)CCCC4)c1	65%	64.8%	37.2%	37.8%	27.6%	56.5%	24.5%	31.5%	59.8%	26.9%	45.6%	17.8%	24.9%	60.9%	63.8%	51.5%	54.5%	48.5%	46.3%	30.3%
COc1cccc(/C=C/c2c(C(=O)O)cccc2[N+](=O)[O-])c1OC	104%	99.5%	107%	95.5%	104%	89.1%	113%	103%	99.1%	100%	102%	90.4%	94.8%	107%	108%	95.8%	91.6%	104%	101%	103%
O=C(NNC(=S)Nc1ccccc1)c1ccccn1	73.1%	43.4%	23.3%	37.9%	21.2%	16.7%	69%	24.3%	22.6%	22.5%	42.9%	28.6%	24.2%	43.5%	35.4%	36.7%	42.1%	31.5%	18.9%	25.3%
COc1ccc(-c2nc(-c3ccccc3)c(-c3ccccc3)n2C2CC2)cc1OC1CCCCC1	72.6%	94%	80.4%	85%	30.9%	90.2%	64.2%	53.3%	74%	79.9%	73.2%	31.4%	76.5%	61.2%	73.7%	56.3%	54.8%	81%	85.1%	76.7%
O=c1oc2cc(OS(=O)(=O)c3ccccc3)c(Cl)cc2c2c1CCCCCC2	80.1%	81.7%	95.4%	118%	96.1%	65.7%	73.2%	88.2%	87.7%	94.4%	93.6%	84.9%	106%	89.4%	90.8%	100%	92.6%	78.4%	92.8%	80.3%
CCN(C(=O)c1cc2ccccc2[nH]1)[C@H]1CCC[C@@H](NCc2ccc(OC)cc2)C1	89.8%	107%	76.1%	86.2%	103%	81%	95.6%	98.7%	97%	87.6%	95.6%	76.6%	92.3%	90.4%	86%	89.8%	99.2%	104%	112%	98.2%
COc1cccc(NC(=O)c2sc3nc4c(cc3c2N)CCCC4)c1	32.3%	57.2%	38.9%	27.7%	12%	43.6%	4.31% (active)	17.4%	34.3%	49.2%	13%	12.2%	17%	51.9%	7.62% (active)	49.5%	35.4%	-12.8% (active)	64.5%	16.6%
CCCCCCC[C@@H](O)CC(=O)N[C@H](CCCCN)C(=O)N[C@H](Cc1c[nH]c2ccccc12)C(=O)NC(CCCCN)C(=O)N[C@H](CC(C)C)C(=O)N[C@H](Cc1ccccc1)C(=O)N[C@H](CCCCN)C(=O)N[C@H](CCCCN)C(=O)N[C@H](CC(C)C)C(=O)N1CCCC1C(=O)N[C@H](CCCCN)C(=O)N[C@H](Cc1ccccc1)C(=O)N[C@H](CC(C)C)C(=O)N[C@H](Cc1c[nH]cn1)C(=O)N[C@H](CC(C)C)C(=O)N[C@H](C)C(=O)N[C@H](CCCCN)C(=O)N[C@H](CCCCN)C(=O)N[C@H](Cc1ccccc1)C(=O)O (stereo not given in full)	-41.6% (active)	-21.3% (active)	-71.9% (active)	-59% (active)	-25.4% (active)	-54.4% (active)	-48.8% (active)	-47.3% (active)	-34.4% (active)	-47.6% (active)	-77.2% (active)	-33.3% (active)	-2.57% (active)	-71.4% (active)	-39% (active)	-54.2% (active)	-60.8% (active)	-30.8% (active)	-64.9% (active)	-43.4% (active)
Oc1ccc(Cl)cc1-c1cc(-c2ccc(Cl)cc2)n[nH]1	49.8%	64.4%	55.5%	55.9%	40.4%	42.9%	47.5%	49.3%	84.6%	73.7%	78.1%	39.9%	61.3%	37.5%	72.9%	66.7%	95.3%	91.9%	88.1%	76.7%
